In PubChem BioAssay (NCI):
Compounds without any hit were thinned out: in the full panel of roughly 79,000, 15% have a hit. Rule as the data show it: active = growth inhibition above about 70%; inactive = the rest.

Tests used:
[1] = NCI Yeast Anticancer Drug Screen. Data for the rad50 strain (AID 155);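 also: 0% = growth of vehicle-only cultures of the same strain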; conditions: S. cerevisiae rad50 strain growth inhibition; at 50.0 µM; hits give high values
Summary of the method: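 Inhibition values express reduced yeast growth in compound-treated cultures relative to vehicle-treated controls.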

[2] = NCI Yeast Anticancer Drug Screen. Data for the mec2-1 strain (AID 157); conditions: S. cerevisiae mec2-1 strain, at 50.0 µM, hits give high values
Summary of the method: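 Cells of the genetically defined mec2-1 yeast strain are incubated with test compound. Inhibition of growth is calculated against vehicle-treated controls.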

[3] = NCI Yeast Anticancer Drug Screen. Data for the sgs1 mgt1 strain (AID 161);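 also: 0% = growth of cultures given vehicle only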; conditions: S. cerevisiae sgs1 mgt1 strain, at 50.0 µM, hits give high values
Summary of the method: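 Mutant yeast exposed to compound; growth scored against vehicle-only wells.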

[4] = NCI Yeast Anticancer Drug Screen. Data for the cln2 rad14 strain (AID 165);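 also: 0% = growth equal to vehicle treated cultures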; conditions: S. cerevisiae cln2 rad14 strain, at 50.0 µM, hits give high values
Summary of the method: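 The screen exposed genetically defined yeast (cln2 rad14) to test compounds and scored growth inhibition relative to vehicle-treated controls.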

[5] = NCI Yeast Anticancer Drug Screen. Data for the bub3 strain (AID 167); conditions: S. cerevisiae bub3 mutant strain, at 50.0 µM, hits give high values
Summary of the method: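 Steps: expose the mutant yeast strain to compound; grow alongside vehicle-treated cultures; measure growth; express inhibition against the vehicle cultures.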

[6] = NCI Yeast Anticancer Drug Screen. Data for the mlh1 rad18 strain (AID 175); conditions: S. cerevisiae mlh1 rad18 strain growth inhibition; at 50.0 µM; hits give high values
Summary of the method: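 Compound-treated yeast growth, normalised to vehicle controls. Strain bears defined DNA repair mutations.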

Measured: growth inhibition

CN(C)C1=NC(NCc2ccccc2)(N(C)C)OC(N(C)C)=N1 (stereo unspecified)
inactive: [1] 1.95% | [2] 4.9% | [3] 0.55% | [4] 8.7% | [5] 13.7% | [6] 15.5%

CCN=C1Nc2ccccc2-n2c(nn3nc4ccccc4c23)N1CC
inactive: [1] -13.1% | [2] -26.4% | [3] -42% | [4] -24.3% | [5] -41% | [6] -51.7%

Cc1ccc2c(c1)[nH]c(=S)n2C=C1C(=O)NC(=O)NC1=O
inactive: [1] -6.3% | [2] -27.9% | [3] -38% | [4] -10.6% | [5] -7.35% | [6] -15.4%

CCCCN(CCOc1ccnc(=O)[nH]1)CC(C)C
inactive: [1] 6% | [2] 13.2% | [3] -3.2% | [4] -35.5% | [5] 11.3% | [6] -7.7%

Cc1ccc(C(C)C)cc1OC(=O)NC1CCCCC1
inactive: [1] -4% | [2] 9.3% | [3] 9.9% | [4] -13.2% | [5] -23.4% | [6] -0.6%

CCSCC1(c2ccc(OC)cc2)NC(=O)NC1=O (stereo unspecified)
inactive: [1] -20.5% | [2] 2.65% | [3] 7.6% | [4] -10.1% | [5] -10.7% | [6] 1.05%

O=S(=O)(CC1=NC2C=CC=CC2N=C1)NCc1ccccc1 (stereo unspecified)
inactive: [1] 7.3% | [2] -18.9% | [3] 12.8% | [4] 30.3% | [5] 25.6% | [6] -11.8%

Cc1c(C)n(COCCO)c2ncnc(N)c12
inactive: [1] -14.2% | [2] -37.1% | [3] -23.6% | [4] 13.8% | [5] -12.6% | [6] -39%

C(=C1c2c(ccc3ccccc23)Oc2ccc3ccccc3c21)c1ccccc1
inactive: [1] 14.3% | [2] 10.6% | [3] 12.3% | [4] -30.1% | [5] 1.65% | [6] 14.3%

c1c[nH]c(C2=NCCCCC2)c1
inactive: [1] 1.85% | [2] -6.95% | [3] 2.2% | [4] -3% | [5] -5.2% | [6] -29.1%

Cc1nc2ccc(N)cc2[nH]c1=O
inactive: [1] 16.9% | [2] 7% | [3] 12.8% | [4] 14.5% | [5] 6.5% | [6] 25.3%

CC(C)(C)c1ccc(C(=O)N2CCOC23CCCCC3)cc1
inactive: [1] -11.7% | [2] -20.1% | [3] 7.25% | [4] 3.2% | [5] 17.1% | [6] -38.5%

C[C@@H]1CC[C@@]2(C)C(C(=O)O)=CCCC2[C@@]1(C)CC(=O)c1ccoc1 (stereo partly specified)
inactive: [1] -11.9% | [2] -8.55% | [3] -36.1% | [4] -17.1% | [5] -42.5% | [6] -35.2%

Cc1ccc(C2(O)CC(c3ccc([N+](=O)[O-])o3)=NN2C(=O)COc2ccccc2Cl)cc1 (stereo unspecified)
inactive: [1] 46.1% | [2] -15.2% | [3] -0.45% | [4] 0.15% | [5] -1.9% | [6] -6.45%

O=C1C(=S)Nc2c(F)cccc21
inactive: [1] 21.6% | [2] 51.4% | [3] 24.2% | [4] 39.6% | [5] 29.6% | [6] 31.9%

COC1OC(CS(=O)(=O)O)C(O)C(O)C1O (stereo unspecified)
inactive: [1] -44.5% | [2] -2.15% | [3] -1.85% | [4] -13.6% | [5] -31.9% | [6] -4.3%

CNC(=S)Nc1ccccc1
inactive: [1] -21.3% | [2] -33.8% | [3] 3.55% | [4] -8.15% | [5] -5.35% | [6] 18.8%

COc1ccc(/C(=N\NC(=O)NN)C(c2ccc(OC)cc2)C2(O)C(=O)Nc3c(Cl)cc(Cl)cc32)cc1 (stereo unspecified)
inactive: [1] 6.2% | [2] -7.75% | [3] -57% | [4] -16.8% | [5] 8.6% | [6] -10.2%

CCOC(=O)C(C#N)(Cc1ccccc1CC(C#N)(NC(C)=O)C(=O)OCC)NC(C)=O (stereo unspecified)
inactive: [1] -4.9% | [2] -0.25% | [3] -10.1% | [4] -0.3% | [5] -3.4% | [6] 10.7%

Nc1nnc2nc(C(C(=O)c3cccc(O)c3)c3nc4nnc(N)n4[nH]c3=O)c(=O)[nH]n12
inactive: [1] 8.65% | [2] 0% | [3] -7.05% | [4] 4.7% | [5] 1.2% | [6] 1.05%

Cc1ccc2c(c1)-c1nc3nnnn3nc1C(C)(C)O2
inactive: [1] 21% | [2] 6.8% | [3] 34% | [4] -6.85% | [5] 15.1% | [6] 26.8%
